The supplement of paper PMC13380429
Unmarked numbers belong to inactive results.

Tested on: Vero E6 infected with SARS-CoV-2
Assay: inhibition of SARS-CoV-2 cytopathic effect; higher = more antiviral protection, active = above 15
Conditions: 48 h

SMILES | inhibition of SARS-CoV-2 cytopathic effect (1 nM) [%] | inhibition of SARS-CoV-2 cytopathic effect (8.33 nM) [%] | inhibition of SARS-CoV-2 cytopathic effect (100 nM) [%] | inhibition of SARS-CoV-2 cytopathic effect (833.33 nM) | inhibition of SARS-CoV-2 cytopathic effect (10000 nM)
O=C1OC(CN2CCOCC2)CN1/N=C/c1ccc([N+](=O)[O-])o1 (stereo not given) [furaltadone] | -10.1 | -5.96 | -8.17 | -6.67% | -6.1%
O=C(O)c1cc2cccc([N+](=O)[O-])c2[nH]1 | -1.29 | 0.14 | -0.8 | 0.27% | 1.27%
CCN1CCN(C(=O)Cc2ccc(Nc3ncc(F)c(Nc4ccc(C(=O)Nc5ccccc5Cl)cc4)n3)cc2)CC1 [aurora-a-inhibitor-i] | -0.07 | -0.73 | -0.58 | 0.9% | 4.49%
CN1[C@@H]2CC[C@H]1C[C@@H](OC(=O)C(CO)c1ccccc1)C2 (stereo not given in full) | -2.22 | -2.93 | 1.96 | 0.7% | 0.64%
CNCc1ccc(-c2cc(-c3nc(-c4ccc(S(=O)(=O)C(C)C)cc4)cnc3N)on2)cc1 | 0.45 | 3.25 | 1.09 | 24.5% (active) | 25.2% (active)
COC(=O)Nc1ccc2[nH]cc(CCNC(C)=O)c2c1 | -2.08 | -0.32 | -1.52 | -7.74% | -1.85%
CC(C)C[C@H](NC(=O)CNC(=O)[C@H](Cc1ccc(O)cc1)NC(=O)[C@H](CO)NC(=O)[C@H](Cc1c[nH]c2ccccc12)NC(=O)[C@H](Cc1cnc[nH]1)NC(=O)[C@@H]1CCC(=O)N1)C(=O)N[C@@H](CCCNC(=N)N)C(=O)N1CCC[C@H]1C(=O)NCC(N)=O [gonadorelin] | -1.95 | -2.66 | 0.47 | -1.19% | 1.93%
CC(C)(C)c1cc(NC(=O)Nc2ccc(-c3cn4c(n3)sc3cc(OCCN5CCOCC5)ccc34)cc2)no1 [quizartinib] | -1.91 | -0.28 | 0.83 | -4.72% | -4.89%
Cc1cc(Nc2ccc(NC(=O)c3ccc(Nc4ccnc5ccccc45)cc3)cc2)nc(N)n1 | -1.09 | 0.62 | 2.48 | 3.69% | 20.3% (active)
O=C(O)c1ccc2c(c1)C(=O)N(c1cccc(Oc3ccc([N+](=O)[O-])cc3)c1)C2=O | 1.34 | 0.95 | 0.59 | 1.36% | -0.65%
Nc1ncnc(Nc2ccc(Cl)cc2)n1 [chlorazanil] | 0.82 | -0.51 | -1.09 | -1.03% | -2.14%
CC(C)NNC(=O)c1ccncc1 [iproniazid] | 0.77 | -0.06 | 0.89 | 0.46% | -1.76%
C[N+](C)(C)CC#CCN1CCCC1=O [oxotremorine-M] | -3.6 | -0.15 | 2.23 | -2.21% | 0.38%
COC(=O)c1ccc(N2CCN(C)CC2)c(NC(=O)c2cccc(OC)c2)c1 | 6.88 | 6.06 | -2.23 | -3.85% | 1.03%
OC(c1ccccc1)(c1ccccc1)C1CCNCC1 [azacyclonol] | -0.3 | 1.56 | -2.53 | -0.09% | -3.58%
O=C(O)CCCN1C(=O)c2cccc3cccc(c23)C1=O [isodibut] | -4.53 | -1.77 | -4.8 | -0.3% | -2.2%
N[C@H](Cc1ccccc1)C(=O)O [D-phenylalanine] | 2.99 | -0.14 | 2.52 | 0.27% | 0.05%
O=c1[nH]cnc2c([C@@H]3N[C@H](CO)[C@@H](O)[C@H]3O)c[nH]c12 [forodesine] | -0.75 | 0.06 | -1.79 | -1.77% | -2.56%
Cc1[nH]c2ccc(O)cc2c1CCN [2-methyl-5-hydroxytryptamine] | -3.47 | -2.58 | -4.33 | -12.8% | -2.37%
Cc1c(S(=O)(=O)O)oc2c1C(=O)C(=O)c1c-2ccc2c1CCCC2(C)C [sodium-tanshinone-II-A-sulfonate] | -6.63 | -8.06 | -4.77 | -7.14% | -10.1%

SMILES | inhibition of SARS-CoV-2 cytopathic effect (1 nM) [%] | inhibition of SARS-CoV-2 cytopathic effect (8.33 nM) [%] | inhibition of SARS-CoV-2 cytopathic effect (100 nM) [%] | inhibition of SARS-CoV-2 cytopathic effect (833.33 nM) | inhibition of SARS-CoV-2 cytopathic effect (10000 nM)
Nc1nc(=O)[nH]cc1F [flucytosine] | -1.58 | -2.1 | 0.5 | 2.44% | 1.48%
CC(Cc1cccc(C(F)(F)F)c1)NCCOC(=O)c1ccccc1 (stereo not given) [benfluorex] | 0.5 | 0.35 | -0.24 | -1.03% | 0.26%
CC[C@]12C=CCN3CC[C@@]4(c5cc([C@@]6(C(=O)OC)C[C@@H]7C[C@@H](C(C)(F)F)CN(Cc8c6[nH]c6ccccc86)C7)c(OC)cc5N(C)[C@H]4[C@@](O)(C(=O)OC)[C@@H]1OC(C)=O)[C@@H]32 [Vinflunine Ditartrate] | 3.38 | 3.35 | 2.91 | -2.99% | -3.92%
Cc1ccc(Cl)c(Nc2ccccc2C(=O)O)c1Cl [meclofenamic-acid] | -0.6 | 1.04 | -1.96 | 0.39% | -1.58%
O=C(c1cn(Cc2cncn2Cc2ccc(Br)cc2)cc1-c1cccc2ccccc12)N1CCOCC1 | -2.2 | -3.17 | -1.58 | -0.44% | -3.78%
C/C(=C\C(=O)Nc1ccccc1C(=O)O)c1ccc2ccccc2c1 | 3.55 | 3.85 | 1.03 | 1.37% | -2.89%
CCCCCN(C)CCC(O)(P(=O)(O)O)P(=O)(O)O [ibandronate] | 0.68 | 1.34 | 0.79 | -3.03% | -2.11%
COc1cc(N2CCC(N3CCN(C)CC3)CC2)ccc1Nc1ncnc(Nc2ccccc2S(=O)(=O)C(C)C)n1 | 1.25 | -0.68 | 1.16 | 2.18% | -7.16%
NC(=O)c1ccc([N+](=O)[O-])cc1Cl [aklomide] | -0.14 | 0.27 | 2 | 1.45% | 0.79%
CCn1cc(C(=O)O)c(=O)c2cc(F)c(N3CCNCC3)nc21 [enoxacin] | 4.58 | 2.38 | 0.25 | -2.16% | 0.56%
COc1cc2c(cc1OC)-c1c(C)c3ccc(OC)c(OC)c3c[n+]1CC2 [dehydrocorydaline] | -0.53 | 0.34 | -1 | -1.37% | 0.05%
Cc1c(O)c(=O)n(-c2ccccc2)n1C [4-hydroxy-phenazone] | -1.11 | 0.39 | 4.58 | -1.8% | -2.04%
N=C(N)c1ccc(OCCCCCOc2ccc(C(=N)N)cc2)cc1 [pentamidine] | -3.18 | -3.29 | -4.34 | -11.7% | 1.08%
O=C(Nc1ccc(O)cc1)c1ccccc1O [N-salicoylaminophenol] | 1.23 | 2.05 | 1.76 | 2.47% | 4.87%
O=c1c(O[C@@H]2O[C@H](CO)[C@H](O)[C@H](O)[C@H]2O)c(-c2ccc(O)c(O)c2)oc2cc(O)cc(O)c12 [hyperin] | 0.95 | 2.27 | -0.59 | -1.62% | 0.59%
C[C@@H](NCCCc1cccc(C(F)(F)F)c1)c1cccc2ccccc12 [cinacalcet] | 1.8 | 2.9 | 0.77 | -2.27% | -3.52%
O=C1/C(=C/c2ccccc2)C[C@@]2(O)[C@H]3Cc4ccc(O)c5c4[C@@]2(CCN3CC2CC2)[C@H]1O5 | -2.61 | 0.97 | 1.2 | 8.78% | -26.4%
NS(=O)(=O)c1cc(-c2nnn[nH]2)c(NCc2cccs2)cc1Cl [azosemide] | 2.38 | -0.55 | 3.16 | 9.99% | -3.43%
CS(=O)(=O)c1cc(F)cc2c3c(n(Cc4ccc(Cl)cc4)c12)[C@@H](CC(=O)O)CC3 [laropiprant] | 0.24 | -3 | -0.36 | 1.31% | 2.04%
